Experimental data as given in PubChem BioAssay (EPA / NIEHS).
Active and inactive are the calls of the source. How the source made its calls: active means hit-call score of the fitted dose curve at least 0.9, where 1 is the maximum; inactive means score below 0.9.

Experiment: ATG_GATA_CIS: Attagene CIS-FACTORIAL HepG2 Assay for human GATA Binding Protein (AID 2282944)
Details: HepG2 GATA cis-element reporter, Attagene multiplex mRNA; actives raise or lower the signal
Experimental: ATG_CIS is a cell-based, multiplexed-readout assay that uses HepG2, a human liver cell line, with measurements taken at 24 hours after chemical dosing in a 24-well plate.ATG_GATA_CIS is one of 52 assay component(s) measured or calculated from the ATG_CIS assay. It is designed to make measurements of mRNA induction, a form of inducible reporter, as detected with fluorescence intensity signals by Reverse transcription polymerase chain reaction (RT-PCR) and Capillary electrophoresis technology.Data from the assay component ATG_GATA_CIS was analyzed into 1 assay endpoint. This assay endpoint, ATG_GATA_CIS, was analyzed with bidirectional fitting relative to DMSO as the negative control and baseline of activity. Using a type of inducible reporter, measures of mRNA for gain or loss-of-signal activity can be used to understand the reporter gene at the transcription factor-level as they relate to the gene GATA1. Furthermore, this assay endpoint can be referred to as a primary readout, because this assay has produced multiple assay endpoints where this one serves a reporter gene function. To generalize the intended target to other relatable targets, this assay endpoint is annotated to the dna binding intended target family, where the subfamily is GATA proteins.
Human liver HepG2 cells are transiently transfected with multiple reporter transcription units (MRTUs) in 6-well plates using FuGene 6 reagent (Roche; 3 ml FuGene/1 mg DNA). The MRTU constructs are regulated by a cis-regulating element (promoter). […] A major difference between the CIS and TRANS system is that in CIS activities of endogenous TFs are measured, whereas the TRANS assay evaluates changes in activities of exogenous, chimeric NR-Gal4 proteins. […] At the end of 24 hour incubation, total RNA was isolated using TriZol reagent (Invitrogen). The isolated RNA is then reverse-transcribed using oligo(dT) primer and Mo-MLV reverse transcriptase (Invitrogen) with DNAse I (Ambion) treatment for 30 min. The one-tenth of the produced cDNA was amplified by PCR using Taq DNA polymerase (Invitrogen) and two reporter sequence-specific primers. The PCR products were fluorescently labeled by primer extension with 6-arboxyfluorescein (6-FAM) 5'-labeled reporter sequence-specific primer (2 min at 95 C, 20 s at 68 C and 10 min at 72 C) and these products were digested with 5U of HpaI (New England Biolabs) for 2h at 37 C. The fragments were purified using Qiaquick PCR columns (Qiagen), analyzed on an ABI 3130xL genetic analyzer (Applied Biosystems) with peak positions identified by using a set of X-rhodamine (ROX)-labeled MapMarker1000 molecular weight standards (BioVentures). The raw capillary electrophoresis data was processed using Attagraph software (Attagene).

Structure (SMILES) | outcome | AC50
O=CCCl | inactive | 
CCOC(=O)C(SP(=S)(OC)OC)c1ccccc1 (stereo not given) | inactive | 
Cc1c([N+](=O)[O-])c(C)c([N+](=O)[O-])c(C(C)(C)C)c1[N+](=O)[O-] | inactive | 
c1ccc2sc(SNC3CCCCC3)nc2c1 | inactive | 
CCOP(=S)(OCC)O/N=C(\C#N)c1ccccc1 | inactive | 
C#CCOC(=O)/C=C(C)/C=C/CC(C)CCCC(C)C (stereo not given) | inactive | 
N#CS | inactive | 
CCOP(=O)(OCC)OC(=CCl)c1ccc(Cl)cc1Cl | inactive | 
Cl[C@H]1OCCO[C@@H]1Cl | inactive | 
N#Cc1ccccc1Cl | inactive | 
C=CCOC(N)=O | inactive | 
CCN(CC)C(=O)C(Cl)=C(C)OP(=O)(OC)OC | inactive | 
CC(C)CC(C)(c1ccc(O)cc1)c1ccc(O)cc1 | inactive | 
COC(F)(C(F)(F)C(F)(F)F)C(F)(C(F)(F)F)C(F)(F)F (stereo not given) | inactive | 
CCCCCCCCBr | inactive | 
CC(F)(F)CC(F)(F)F | inactive | 
Nc1nc(=S)[nH][nH]1 | inactive | 
Nc1ncn[nH]1 | inactive | 
O=[N+]([O-])c1cccc2ccccc12 | inactive | 
CC(C)[C@@H](Nc1ccc(C(F)(F)F)cc1Cl)C(=O)OC(C#N)c1cccc(Oc2ccccc2)c1 (stereo not given in full) | inactive | 

Structure (SMILES) | outcome | AC50
O=C=Nc1ccc(Cl)cc1 | inactive | 
N#Cc1ccccc1N | inactive | 
CCN(CCO)CCO | inactive | 
C=CCCl | inactive | 
Nc1ccc(Br)cc1 | inactive | 
c1csc(-c2ccc(-c3cccs3)s2)c1 | inactive | 
CC(C)(C#N)N=NC(C)(C)C#N | inactive | 
COc1ccccc1N | inactive | 
CCOP(=S)(OCC)SCS(=O)(=O)C(C)(C)C | inactive | 
Brc1ccc(Oc2c(Br)cc(Br)cc2Br)c(Br)c1 | inactive | 
CCCCC(CC)C(=O)Cl (stereo not given) | inactive | 
N#Cc1ccncc1 | inactive | 
Cc1ccc(OP(=O)(Oc2ccc(C)cc2C)Oc2ccc(C)cc2C)c(C)c1 | inactive | 
ClCc1ccccc1CCl | inactive | 
Clc1ccc(C(Cl)(Cl)Cl)cn1 | inactive | 
CCC[CH2][Sn]([Cl])([Cl])[CH2]CCC | inactive | 
[Cl][Sn]([c]1ccccc1)([c]1ccccc1)[c]1ccccc1 |  | 1.2 µM (active)
C=C(C)C(=O)OCCCCOC(=O)C(=C)C | inactive | 
Oc1c(Br)cc(Br)cc1Br | inactive | 
Oc1cc(Cl)c(Cl)cc1Cl | inactive | 
